Source: PubChem BioAssay
A selection: hits, their analogues and other compounds. The true share with any hit is near 6.1%.
DRD3 agonist – agonists of human D3 dopamine receptor. P35462. D3R DiscoveRx beta-arrestin cells, luminescence, 90 min. max activation, %. hit rate 0.58% among 410,000. AID 652048; in the data active = max activation above about 30%
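Cells at 1500/well, incubated overnight, then treated with pinned compounds (dopamine as control) for 90 min at 37 degrees C. DiscoveRx reagent added for 30 - 60 minutes at room temperature; luminescence read.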
D1 PAM – potentiators of human D1 dopamine receptor; HEK293 TREx D1 cells, calcium flux, dopamine EC20 potentiation; P21728; potentiation, % at 10 µM; hit rate 0.036% among 360,000; in the data active = potentiation above about 30%
Target sequence (P21728 whole entry, looked up): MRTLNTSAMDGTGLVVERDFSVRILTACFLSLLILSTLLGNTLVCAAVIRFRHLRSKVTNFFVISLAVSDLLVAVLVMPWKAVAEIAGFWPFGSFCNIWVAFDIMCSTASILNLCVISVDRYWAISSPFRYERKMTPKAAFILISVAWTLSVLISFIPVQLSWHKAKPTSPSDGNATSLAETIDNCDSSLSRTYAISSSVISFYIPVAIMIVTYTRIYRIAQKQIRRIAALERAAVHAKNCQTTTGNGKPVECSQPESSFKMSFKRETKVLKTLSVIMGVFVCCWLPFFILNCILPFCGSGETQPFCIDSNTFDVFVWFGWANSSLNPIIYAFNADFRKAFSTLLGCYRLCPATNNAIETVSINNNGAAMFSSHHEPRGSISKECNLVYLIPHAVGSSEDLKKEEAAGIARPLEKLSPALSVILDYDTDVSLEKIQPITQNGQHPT
DRD3 antagonist – blocks the human D3 dopamine receptor; max response, negative = inhibition, %; hit rate 2.5% among 360,000; AID 652054; P35462; D3R cells, DiscoveRx beta-arrestin luminescence, antagonist mode; stronger effect = lower value; in the data active = max response below about -50%; inconclusive = no clear call, values can overlap the other calls
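Cells expressing the human receptor were seeded at 1500 cells/well, incubated overnight at 37 degrees C in 5% CO2, then exposed to library compounds with dopamine controls for 90 minutes at 37 degrees C before luminescent detection.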
D1 agonist – human D1 receptor agonism. P21728. HEK293 T-REx D1 cells, calcium flux, agonist mode. activation, % at 2 µM. hit rate 1% among 360,000; in the data active = activation above about 30%
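Agonism was scored from calcium flux recorded over 180 s (1 read/s) after pintool compound addition, following a 10-cycle baseline. Cells were inducible force-coupled HEK293 TREx D1, plated overnight at 30 C and loaded with no-wash calcium dye.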
D1 antagonist – blocks dopamine activation of the human D1 receptor; P21728; HEK293 TREx D1 cells, calcium flux, dopamine EC80; stronger effect = lower value; activity change, negative = inhibition, % at 10 µM; hit rate 3.2% among 360,000; in the data active = activity change below about -30%
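HEK293 T-REx cells expressing inducible, force-coupled D1 receptor; no-wash Ca dye, 30–90 min RT. Cmpd → 180 s read at 1 Hz → EC80 DA → 180 s read.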
Of the large screens only hits and unclear results are named; the others gave an inactive call; ! = not active in a repeat.

COc1ccccc1COCC(O)CNCCc1ccc(C(F)(F)F)cc1 (centres undefined)	D1 agonist 50
Cc1ccc(C2(C)NC(=O)N(CC(=O)Nc3ccccc3N3CCCC3)C2=O)cc1 (centres undefined)	D1 agonist 47
COc1ccc(CNC(=O)Cn2ccc3cc(S(=O)(=O)N4CCCCCC4)ccc32)c(OC)c1	none (no result: DRD3 antagonist)
S=C(Nc1ccc2nsnc2c1)N1CCCCCC1	none
CC1=NN(C(=O)Cc2ccc([N+](=O)[O-])cc2)C(O)(C(F)(F)C(F)(F)F)C1 (centres undefined)	DRD3 antagonist inconclusive
COC(=O)c1ccccc1NC(=O)[C@H]1O[C@@H]2OC(C)(C)O[C@@H]2[C@H]2OC(C)(C)O[C@H]21	none (no result: DRD3 antagonist)
Cn1c2c(sc1=O)CCC2	none (no result: D1 PAM, D1 agonist, D1 antagonist)
O=C(COC(=O)[C@H](Cc1ccccc1)NC(=O)c1cccs1)NC1CCCCC1	D1 antagonist -43
COc1ccc(CNc2nc3c(c(=O)n(C)c(=O)n3C)n2Cc2ccccc2Cl)cc1	none (no result: DRD3 antagonist)
Cc1ccccc1-c1nc(S(=O)(=O)c2ccc(Cl)cc2)c(NCCN2CCOCC2)o1	DRD3 antagonist inconclusive
O=C(NCCc1c[nH]c2ccccc12)c1ccc([N+](=O)[O-])o1	none (no result: D1 PAM, D1 agonist, D1 antagonist)
COCc1cc(C)nc(N2CCNCC2)c1C#N	DRD3 antagonist -56
Cn1c(N2CCN(C(c3ccccc3)c3ccccc3)CC2)nc2ccccc21	none
CC1CCN(S(=O)(=O)c2ccc(C(=O)N3CCCC(C(F)(F)F)C3)cc2)CC1 (centres undefined)	D1 antagonist -33
O=C(/C=C/Nc1ccc(F)cc1)c1ccc(Oc2ncccn2)cc1	D1 antagonist -41
CCOc1ccc(NC(=O)CN2C(=O)COc3ccc(Cl)cc32)cc1	D1 antagonist -59
O=C1C=CC(c2c[nH]c3ccccc23)CC1 (centres undefined)	none (no result: D1 PAM, D1 agonist, D1 antagonist)
CCOC(=O)N1CCC(Nc2c(Nc3ccc(F)cc3)c(=O)c2=O)CC1	DRD3 antagonist -89
CC(C)c1nc2oc3ccccc3c(=O)c2c(=O)n1-c1ccccc1	D1 agonist 54
O=C(O)c1ccccc1-c1ccccc1C(=O)Nc1nc2ccccc2s1	none
COc1ccc(-c2nc(CNS(=O)(=O)c3ccc(F)cc3)cs2)cc1	D1 antagonist -32 (no result: DRD3 antagonist)
Cn1cnc2c1c(=O)[nH]c(=O)n2Cc1ccccc1	none
COC(=O)c1c(N2C(=O)CC(Sc3ccccc3C(=O)O)C2=O)sc2c1CCCC2 (centres undefined)	none
CC(C)(O)C#Cc1ccc(CN2CCN(Cc3ccsc3)C(CCO)C2)s1 (centres undefined)	none
CCCC(=O)Nc1nc2ccc(NC(=O)c3ccc(Br)o3)cc2s1	none
Cc1ccc(C(=O)C(C)OC(=O)c2cc3cc([N+](=O)[O-])ccc3oc2=O)cc1 (centres undefined)	DRD3 antagonist -99
O=C(COC(=O)c1cccc(S(=O)(=O)N2CCN(c3ccccc3)CC2)c1)NCC1CCCO1 (centres undefined)	D1 antagonist -34
COc1ccccc1C(=O)NC(CCSC)C(=O)OCC(=O)N1CCCC1=O (centres undefined)	none
O=c1[nH]c(=O)n(CCO)c2nnn(Cc3ccccc3)c12	D1 antagonist -31
CCNc1ccc(S(=O)(=O)C(F)(F)F)cc1NC(=O)C12CCC(CC1)C2	none
COc1ccc(NC(=O)N2CCNC(=O)C2CC(=O)Nc2ccc(F)cc2)cc1 (centres undefined)	none
Cc1ccc(CSCCNC(=O)C2CCN(S(=O)(=O)Cc3ccccc3)CC2)cc1	none (no result: DRD3 antagonist)
CCc1cccc(C)c1Nc1c(-c2ccc(N(C)C)cc2)nc2cnccn12	none (no result: DRD3 antagonist)
CCOc1ccc(-c2cc3c(=O)n(Cc4nc(-c5ccc(OC)cc5OC)oc4C)ccn3n2)cc1Cl	none (no result: DRD3 antagonist)
CCOC(=O)c1[nH]c(C)c(CCC(=O)NCc2cccc(C)c2)c1C	none (no result: DRD3 antagonist)
COc1ccc(/C=N/NC(=O)c2ccccc2O)cc1CN1CCOCC1	D1 antagonist -33
COC(=O)c1c(NC(=O)CN2CCCc3ccccc32)sc(C)c1C	DRD3 antagonist -60.1
O=C(C1=C[C@H](c2ccc(C(F)(F)F)cc2)C[C@H](OCc2ccc(CO)cc2)O1)N1CCCCCCC1	DRD3 antagonist -72
COc1ccccc1CNC(=O)c1oc2c(c1C)-c1nn(Cc3ccc(Cl)cc3)cc1CC2	none (no result: DRD3 antagonist)
C=CCn1c(SCC(=O)Nc2ccc(OC)cc2)nnc1-c1cnccn1	D1 PAM 32
CCOC(=O)c1sc(C)c2c1NC1(CCCCC1)NC2=O	DRD3 agonist 47
CCCCN1CCCC1C(=O)Nc1c(C)cc(C)cc1C (centres undefined)	none (no result: D1 PAM, DRD3 antagonist, D1 agonist, D1 antagonist)
CN(C)c1ccc(C(CNC(=O)Cc2ccc(Cl)cc2)N2CCOCC2)cc1 (centres undefined)	none (no result: DRD3 antagonist)
Cc1ccccc1C(=O)Nc1nnc(S(=O)(=O)N(C)Cc2ccc(Cl)cc2)s1	D1 antagonist -31 (no result: DRD3 antagonist)
O=C(NCCN1CCOCC1)C(=O)c1c[nH]c2ccccc12	D1 antagonist -51.6
C/C=C(\C)CN1CCN(c2ccccc2F)CC1	none
ON=C1c2cc(OCCN3CCCCC3)ccc2-c2ccc(OCCN3CCCCC3)cc21	DRD3 antagonist inconclusive
Cc1cc(NC(=O)C(C)Oc2ccc(Cl)cc2Cl)no1 (centres undefined)	none
Cc1c(Cl)ccc2sc(N3CCN(C(=O)C(C)C)CC3)nc12	none (no result: DRD3 antagonist, D1 antagonist)
Oc1ccccc1C(Nc1nccs1)c1ccc2cccnc2c1O (centres undefined)	DRD3 agonist 33.3
CCC1=Nc2cc(C(=O)NCc3ccc(C)cc3)ccc2Sc2ccc(C)cc21	none (no result: DRD3 antagonist)
S=C(Nc1ccc(Cl)c(Cl)c1)NC1CCCCC1	D1 antagonist -41
CCOC(=O)c1nnn(-c2nonc2N)c1COc1ccccc1	DRD3 antagonist -57.8
Cc1ccc(C)c(N2CCN(CCCNC(=O)Cn3ncc4c([nH]c5ccccc54)c3=O)CC2)c1	none (no result: DRD3 antagonist)
COc1ccc(/C(N)=N/OC(=O)CCCN2C(=O)c3ccccc3C2=O)cc1OC	DRD3 agonist 41
Cc1ccc(N(C)S(=O)(=O)c2ccc(-c3coc(C)n3)cc2)cc1	D1 antagonist -39 (no result: DRD3 antagonist)
CCOc1ccc2ncc(S(=O)(=O)c3ccccc3)c(N3CCN(c4ccccc4)CC3)c2c1	none (no result: D1 PAM, D1 agonist, D1 antagonist)
O=C(NC1CCN(Cc2ccccc2)CC1)c1ccc(Cl)cc1Cl	DRD3 antagonist inconclusive
CO/N=C(\C(=O)N[C@@H]1C(=O)N2C(C(=O)O)=C(CSc3nnnn3C)CS[C@H]12)c1csc(N)n1	none (no result: D1 PAM, DRD3 antagonist, D1 agonist, D1 antagonist)
O=C(O)c1cccc(CN2C(=O)c3ccccc3C2=O)c1	none
COc1cc(N2CCC(O)CC2)ccc1Nc1nnc(Cl)c(Nc2ccccc2S(C)(=O)=O)n1	none (no result: D1 PAM, D1 agonist, D1 antagonist)
CN=C1S/C(=C\c2cc(C)n(-c3ccccc3F)c2C)C(=O)N1C	D1 antagonist -43
Fc1ccc(-c2nc3c(Cl)cc(C(F)(F)F)cn3c2Cc2cccc(F)c2)cc1	none (no result: D1 PAM, D1 agonist, D1 antagonist)
O=C(O)c1ccccc1-c1nc2ccccc2c(=O)[nH]1	D1 antagonist -39.8
COc1ccc(CN2CCCC(C(=O)N3CCCC3)C2)c(OC)c1 (centres undefined)	none
COc1ccc(-c2cc3c(=O)n(CC(=O)Nc4cccc(Cl)c4)nc(C)n3n2)cc1	none
CN(CC(=O)Nc1ccc(Cl)cc1)C(=O)c1ccc(N2CCCC2=O)cc1	D1 antagonist -39.2
CN1CCN(C(=O)c2ccc3c(c2)NC(=O)/C(=C/c2ccccc2)S3)CC1	none
COc1ccc(NC(=O)CCN2CCN(c3ccc(F)cc3)CC2)cc1	DRD3 antagonist -97.9
